Screens (PubChem BioAssay)
Sfp inh – blocks B. subtilis Sfp PPTase activity | AID 1490 | Biochemical Sfp PPTase activity, qHTS | 3.5% of 310,000 active | Potency, µM, without a hit: largest response in the series, negative = inhibition, usual class: inhibitors | Q9F4F7;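 also: the enzyme is Sfp with the accession as filed and its product quenches rhodamine fluorescence; 0% = enzyme reaction without inhibitor and -100% = no enzyme wells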
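Fluorescence-quenching assay with 15 nM Sfp, 5 uM rhodamine-CoA and 12.5 uM BHQ-2-labelled ybbR peptide in pH 7.6 Hepes/MgCl2 buffer. Enzyme was pre-incubated with compound for 15 min at room temperature. Rate was taken from the 30-min fluorescence change (525/598 nm).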
G9a block – blocks human histone lysine methyltransferase G9a. AID 504332. Potency, µM (titrated, usually from 102 µM), for inactives: top-dose activity, negative = inhibition, most hits filed as inhibitors. 8.8% of 350,000 active. G9a H3K9 monomethylation, AlphaScreen, 2 h; also: % is scaled to controls: 0 for no effect and ±100 for the full control effect; nearly all actives have a fitted effect of over 75% in size
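Compounds were preincubated with 20 nM G9a for 15 min, after which biotinylated H3K9 peptide (500 nM) and SAM (20 uM) started a 2 h room-temperature reaction. Monomethylated product was quantified by antibody-based AlphaScreen chemiluminescence.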
BAZ2B inh – inhibitors of human BAZ2B bromodomain. Q9UIF8. AlphaScreen BAZ2B-H3K14Ac peptide displacement. Potency, µM (top dose mostly 114 µM), for the others: at the top dose activity change, negative = inhibition, hits mostly inhibitors. 4.4% of 360,000 active. AID 504333; also: % is scaled to controls: 0 for no effect and ±100 for the full control effect; nearly all actives have a fitted effect of over 60% in size
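Compounds, titrated to a top concentration of 110 uM, were incubated 30 min at room temperature with preformed BAZ2B/acetyl-K14 H3 peptide complex (50 nM each). Proximity signal was measured by AlphaScreen after 20 min with beads.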
HP1b binding inh – inhibitors of HP1-beta chromodomain binding to methylated histone tails | P83916 | AlphaScreen HP1-beta / biotin-H3K9me3 peptide binding | Potency, µM (doses to about 114 µM), inactives show at the highest dose activity change, negative = inhibition, actives largely listed as inhibitors | 0.56% of 390,000 active | AID 540317; also: nearly all actives have a fitted effect of over 70% in size
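Compound inhibition of the preformed complex between 50 nM HP1-beta and 50 nM biotinylated H3K9me3 peptide was read by AlphaScreen. Buffer was PBS pH 7.4 with 0.01% Tween-20. Incubations ran 30 min at room temperature, with 10 ug/mL donor/acceptor beads.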
PLK1 PBD inh – PLK1 (human) polo-box domain binding inhibition | P53350 | Plk1 PBD binding of FITC phosphopeptide, fluorescence polarization | Potency, µM, inactives show max response, negative = inhibition, actives largely listed as inhibitors | 2.8% of 360,000 active | AID 720504; also: series mostly up to about 57 µM; % is scaled to controls: 0 for no effect and ±100 for the full control effect; nearly all actives have a fitted effect of over 65% in size
JMJD2A Tudor inh – JMJD2A Tudor domain (human) inhibition; Potency, µM (top dose mostly 114 µM), without a hit: top-dose activity change, negative = inhibition, actives largely listed as inhibitors; 4.4% of 390,000 active; AlphaScreen JMJD2A-Tudor / H3K4me3 peptide binding; also: % is scaled to controls: 0 for no effect and ±100 for the full control effect; nearly all actives have a fitted effect of over 50% in size
Target sequence (O75164 whole entry, looked up, the tested form may be a part): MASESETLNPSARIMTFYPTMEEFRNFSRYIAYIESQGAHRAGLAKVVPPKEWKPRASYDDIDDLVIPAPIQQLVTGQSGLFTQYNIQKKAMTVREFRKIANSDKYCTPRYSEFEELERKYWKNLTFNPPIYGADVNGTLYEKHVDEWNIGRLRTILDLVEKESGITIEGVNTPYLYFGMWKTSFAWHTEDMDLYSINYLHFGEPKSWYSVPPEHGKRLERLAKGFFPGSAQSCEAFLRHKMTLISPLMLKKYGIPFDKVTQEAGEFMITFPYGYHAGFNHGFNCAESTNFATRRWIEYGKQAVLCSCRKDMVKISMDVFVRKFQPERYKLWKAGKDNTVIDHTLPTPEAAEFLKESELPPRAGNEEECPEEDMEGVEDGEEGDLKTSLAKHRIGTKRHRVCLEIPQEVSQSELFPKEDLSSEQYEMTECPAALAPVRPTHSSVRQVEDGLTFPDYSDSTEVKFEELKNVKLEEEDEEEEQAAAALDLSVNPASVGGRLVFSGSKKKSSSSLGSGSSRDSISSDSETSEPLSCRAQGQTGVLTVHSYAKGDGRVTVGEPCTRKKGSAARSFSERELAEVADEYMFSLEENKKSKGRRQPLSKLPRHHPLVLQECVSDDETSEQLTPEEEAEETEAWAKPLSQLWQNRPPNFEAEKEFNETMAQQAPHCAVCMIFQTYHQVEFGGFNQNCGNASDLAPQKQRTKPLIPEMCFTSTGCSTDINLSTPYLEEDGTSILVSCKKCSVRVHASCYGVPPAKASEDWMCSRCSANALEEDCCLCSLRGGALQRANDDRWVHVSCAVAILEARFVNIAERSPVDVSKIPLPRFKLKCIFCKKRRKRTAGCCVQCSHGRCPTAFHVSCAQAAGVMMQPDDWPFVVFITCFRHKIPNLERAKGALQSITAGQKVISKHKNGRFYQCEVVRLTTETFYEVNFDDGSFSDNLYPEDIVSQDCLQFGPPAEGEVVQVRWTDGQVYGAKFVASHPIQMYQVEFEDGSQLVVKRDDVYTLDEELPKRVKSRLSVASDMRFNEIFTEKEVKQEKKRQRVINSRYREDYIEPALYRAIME
* = called active by the depositor; ? = inconclusive; · = no result given; ! = not active in a repeat; [ ] = another dose, or the depositor's remark. Compounds with a hit are over-represented: about 12% of the library has one in this group of screens. Calls follow the shape of the dose curve; as a rule, active = well fitted curve in the direction sought with a large enough effect; inconclusive = small, poorly fitted or top-dose-only effect, or another doubt; inactive = no such curve, though single readings can be large; an effect the other way counts as inactive or inconclusive. Potency is read from the fitted curve at half-maximal effect.

SMILES	Sfp inh	G9a block	BAZ2B inh	HP1b binding inh	PLK1 PBD inh	JMJD2A Tudor inh
CC1CCCN(S(=O)(=O)CCNC(=O)c2ccccc2)C1 (centres undefined)	·	?	4.0%	28.7%	-0.4%	-9.6%
COc1ccc2c(c1)CC/C(=C/c1ccncc1)C2=O	6.6%	5.9%[59 µM]	-31.1%	13.0%	-14.4%	-15.1%
Cc1ccc(Cc2c(C)nc3nc(SCC(=O)NCCCN4CCCCCC4)nn3c2C)cc1	-6.0%	35.5µM*	?	-23.4%	-10.8%	-30.3%
Cc1[nH]c(=O)[nH]c1C(=O)CCCCC(=O)O	14.2%	1.58µM*	0.891µM*	-96.5%	-4.1%	0.891µM*
CCn1cc(Cl)c(C(=O)NNC(=O)CCn2ccc([N+](=O)[O-])n2)n1	9.2%	?	-29.4%	27.0%	3.3%	5.7%
CS(=O)(=O)Nc1cccc(C(=O)CC2(O)C(=O)Nc3ccc(Br)cc32)c1 (centres undefined)	3.1%	-33.5%	-21.2%	15.7%	-4.9%	3.9%[57.1 µM]
O=C(NCCCN1CCOCC1)c1ccc2c(=O)n(Cc3ccccc3)c(=S)[nH]c2c1	4.8%	50.1µM*	-26.1%	39.0%	3.8%	-9.7%
COc1ccc(C(=O)n2nnc3ccccc32)cc1OC	-15.6%	44.7µM*	5.2%	56.4%	9.47µM*	-6.9%
CSCC[C@@H]1NC(=O)C/C=C\[C@@H](C)COC(=O)[C@@H](C)COC1=O	18.3%	·	·	·	·	·
Cc1ccc(C(=O)NC(=S)Nc2cccnc2Cl)cc1	56.2µM*	?	0.9%	-0.8%	-15.3%	0.4%
Cc1cc(C(=O)COC(=O)CC2Sc3ccccc3NC2=O)c(C)n1-c1ccc(Br)cc1 (centres undefined)	-6.2%	56.2µM*	-38.7%	-1.8%	-7.7%	-27.1%
CCn1c(CCNC(=O)c2cccs2)n[nH]c1=S	-3.2%	?	23.9%	33.8%	-6.7%	?
Nc1ccc(S(N)(=O)=O)cc1	21.3%	-17.4%[21.5 µM]	·	22.4%	-14.8%	-15.1%
COCCn1c(SCC(=O)c2c[nH]c3ccccc23)nc2cc(C(=O)NCC(C)C)ccc2c1=O	·	4.5%[59 µM]	-5.1%	18.1%	·	-14.6%
Cc1cccc(C)c1NC(=S)N(CCN(C)C)C(C)c1cccnc1 (centres undefined)	79.4µM*	-1.4%[59 µM]	-24.0%	31.5%	-8.8%	-13.0%
Cc1cccc(/C=N/NC(=O)C[n+]2ccccc2)c1	·	2.0%[0.501 µM]	12.4%	34.9%	-4.0%	-23.4%
Cc1ccc(C)c(N2CCN(CCCNC(=O)c3cnn(-c4ccccc4Cl)c3C3CCN(C(=O)OC(C)(C)C)CC3)CC2)c1	·	?	-30.1%[57.1 µM]	7.1%	·	?
Cc1nn(CCC(=O)NNC(=S)Nc2ccccc2)c(C)c1Br	2.0%	12.6µM*	8.2%	23.3%	-13.0%	-7.9%
O=C(O)c1ccc(/C=N/Nc2ncc(C(F)(F)F)cc2Cl)cc1	28.2µM*	31.6µM*	-17.3%	31.8%	-4.7%	-12.7%
O=C(COc1ncnc2sccc12)N1CCN(C(=O)c2ccco2)CC1	0.4%	50.1µM*	?	19.7%	?	?
COc1ccccc1OCC(=O)Nc1ccccn1	1.2%	20µM*	3.6%	31.1%	-0.7%	-6.8%
C#CCN(C[C@H]1[C@H](OC(=O)NCc2ccccc2F)[C@H](OC(=O)NCc2ccccc2F)C[C@@H](C(=O)OC)[C@H]1C(=O)OC)S(=O)(=O)c1ccc(C)cc1	·	·	·	·	-14.8%	·
COc1ccccc1NC(=O)Cn1c(=O)n(CCC(=O)NCC2CCCO2)c(=O)c2cc(OC)c(OC)cc21 (centres undefined)	·	-4.8%[59 µM]	3.2%	29.9%	·	-8.5%
COc1ccc(Oc2ncc3nc(C)c(=O)n(Cc4ccc(F)cc4)c3n2)cc1	-17.2%	3.0%[12.7 µM]	·	·	·	·
Cc1cc(NC(=O)CSc2nc(=O)n(CCCN(C)C)c3c2CCCC3)no1	·	?	10.2%	37.2%	-0.3%	1.4%
SMILES	Sfp inh	G9a block	BAZ2B inh	HP1b binding inh	PLK1 PBD inh	JMJD2A Tudor inh
CCNC(=O)CSc1nc2ccccc2c(=O)n1OC	-2.5%	79.4µM*	0.2%	19.2%	-4.8%	8.1%
CC(Cl)OC(=O)Nc1cccc2cccnc12 (centres undefined)	·	·	·	20.7%	·	?
CC(O)CO (centres undefined)	10.8%	1.7%[0.501 µM]	4.2%	39.2%	-14.2%	-22.8%
O=C(Nc1cccc(Br)c1)C1CCCC1	·	·	·	57.9%	-1.0%	7.7%
CCCCC(CC)CN1CN(CC(CC)CCCC)CC(C)(N)C1 (centres undefined)	8.6%	-35.3%[2.33 µM]	·	19.4%	-4.2%	-22.3%
COc1ccc(-c2nc3sc(CCNC(=O)Cc4ccccc4)c(C)n3n2)cc1	·	3.55µM*	0.1%	30.9%	·	-23.7%
COc1cc(C(=S)N2CCCC2)ccc1OCC(N)=O	1.9%	-14.1%	-5.4%	43.2%	-15.0%	-17.2%
COc1ccc(N2C(=NC(=O)C3CCCCC3)SC3CS(=O)(=O)CC32)cc1 (centres undefined)	8.9%	16.3%	-1.7%[57.1 µM]	32.9%	2.0%	-3.0%
Cc1ccc(S(=O)(=O)C(CNC(=O)COc2ccccc2)c2cccs2)cc1 (centres undefined)	·	11.2µM*	?	20µM*	·	25.1µM*
CCOc1ccc(-n2c(=O)c3c(C)c(C)sc3n(Cc3cc(=O)n4cc(Cl)ccc4n3)c2=O)cc1	·	4.6%[59 µM]	2.1%	22.7%	·	-9.6%
COc1ccc(NC(=S)NCC2CCCO2)c(C)c1 (centres undefined)	11.1%	15.5%[59 µM]	4.8%	6.8%	-10.3%	-10.3%
CC(NCCC(c1ccccc1)c1ccccc1)c1ccccc1 (centres undefined)	25.1µM*!	?	-14.2%	40.7%	-1.8%	-5.5%
Cc1occc1C(=O)NNC(=O)Cc1ccccc1	14.2%	0.199µM*	1.1%	18.6%	-8.6%	-8.1%
COCCCNc1cc(C)nc2ccccc12	5.6%	13.4%	8.5%	22.2%	-8.7%	-13.2%
COc1ccc(N2CCN(c3nc4ccc(C)cn4c(=O)c3C=O)CC2)cc1	10.3%	44.7µM*	?	13.8%	-5.9%	?
C#CCCCO/N=C1/C[C@@H](O)[C@@H](O)[C@@H]2[C@@H]3C(=O)N(Cc4ccccc4)C(=O)[C@H]3CC[C@H]12	12.8%	·	·	·	·	·
